Shown is part of a subset that was picked to be rich in hits.
CRE Fsk mod = modulators of forskolin-stimulated CRE signaling in CHO cells; Potency, µM (titrated, usually from 38.2 µM), for inactives: at the top dose activity change, negative = inhibition, actives largely listed as activators; hit rate 2.5% among 71,000; CHO CRE-bla reporter (cAMP response element driving beta-lactamase), forskolin EC10, beta-lactamase ratio; active means well fitted activation curve with a large enough effect in the signal ratio, with a control signal flat, not every such curve was filed as active; inconclusive means small, poorly fitted or top-dose-only effect, or effect the other way, or a change in a side signal; the % refers to the signal ratio; further: % of control where 0% means no effect
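AC50 values, positive or negative, reflect shifts in EC10 NKH 477-induced CRE-bla reporter activity in CHO cells. Incubation lasted 3 h at 37 °C before CCF4 substrate (2 h, room temperature) and ratiometric 460/530 nm reading.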
Imprint erasure = genomic imprint erasure induction | mouse ES Peg3-LacZ reporter, beta-gal luminescence, 40 h | Potency, µM (doses to about 60.7 µM), inactives show top-dose activity change, positive = activation, most hits filed as activators | hit rate 0.02% among 110,000 | AID 1948
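Each well holds 300 Peg3LacZ-Neo (maternal) female ES cells incubated 40 h at 37C, 5% CO2. LacZ is measured by BetaGlo luminescence, with AC50 and maximum efficacy derived from dose-response curves.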
ERK AVP inh = blocks ERK signaling stimulated by vasopressin; Potency, µM (highest dose often 57.5 µM), for the others: at the top dose activity, negative = inhibition, most hits filed as inhibitors; AID 995; HEK293-V1b, vasopressin-stimulated pERK AlphaScreen; hit rate 0.99% among 72,000; further: on the % scale 0 is the no-effect control and ±100 the full control effect; nearly all actives have a fitted effect of over 55% in size
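qHTS, compounds titrated on V1b-expressing HEK293 cells. Preincubation 30 min at 37C, vasopressin 25 nM for 5 min, lysis 10 min, bead incubation 5 hr at room temperature.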
IkB signaling = suppresses IkB signaling in ABC-DLBCL reporter cells; AID 445; Potency, µM (top dose mostly 57.1 µM), without a hit: at the highest dose IkBa stabilization activation; ABC-DLBCL IkBa-CBG/CBR dual luciferase ratio, 4 h; response scale: scaled: untreated 0%, proteasome inhibitor 100%; hit rate 0.04% among 110,000; active means well fitted curve in the direction sought with a large enough effect in the signal ratio, not every such curve was filed as active; inconclusive means small, poorly fitted or top-dose-only effect, or a change in a side signal; the % refers to the signal ratio;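 further: the direction sought is a rising ratio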
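In this assay, an IκBα–CBG68 fusion accumulates when IKK-driven degradation is blocked; native CBR normalizes for cell number. OCI-Ly3 cells were treated 4 h with compound and doxycycline, then green and red light read after Chroma-Glo addition.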
An asterisk follows results filed as active; ? = inconclusive; . = no result given; [ ] = another dose, or the depositor's remark. Unless noted, the call rests on the fitted dose curve; in most records, active means well fitted curve in the direction sought with a large enough effect; inconclusive means small, poorly fitted or top-dose-only effect, or another doubt; inactive means no such curve, though single readings can be large; an effect the other way counts as inactive or inconclusive. Potency means the concentration at half of the fitted maximal effect.

SMILES | CRE Fsk mod | Imprint erasure | ERK AVP inh | IkB signaling
Cc1c(C(=O)NCc2cccnc2)sc2nc(-c3ccc(F)cc3)cn12 | 3.2µM* | -11% | . | ?
COc1ccc(CC(=O)N2CC3(C)CC2CC(C)(C)C3)cc1OC (stereo not drawn) | ? | -15% | 32µM* | ?
O=C1c2ccccc2-c2c1nc1c([n+]2[O-])CCCC1 | 2.5µM* | 1% | 4% | -1%
COc1ccccc1-c1cc(C(=O)N2CCN(c3ccccc3OC)CC2)no1 | -2% | -16% | 0% | ?
CC(O)COC(C)(C)C (stereo not drawn) | -5% | 4% | ? | -1%
O=C1CCCN1CCCNc1ncnc2c1cnn2-c1ccc(Cl)cc1 | 3.2µM* | -15% | . | 1%
O=C(Nc1ccc2oc(-c3ccccc3Cl)nc2c1)c1cncc(Br)c1 | 0.5µM* | -20% | -23% | 1%
c1nc2nc3c(c(N4CCOCC4)n2n1)CCCC3 | 2.5µM* | 1% | 6% | 0%
Cc1nn(-c2ccc(F)cc2)c2sc(C(=O)O)cc12 | 6.3µM* | 1% | -25% | 4%
CCC(C)Sc1nc2c(cnn2-c2ccc(C)c(C)c2)c(=O)[nH]1 (stereo not drawn) | 2.5µM* | -6% | . | -3%
COc1ccccc1N1CCN(c2nc(-c3ccccc3)cc(C(F)(F)F)n2)CC1 | -1% | -8% | 5% | 0%
Nc1ncnc2c1c(-c1ccc(Oc3ccccc3)cc1)cn2C1CCCC1 | ? | -25% | 7.9µM* | 4%
O=c1cnc2cnc(Oc3cccc(Cl)c3)nc2n1CCc1ccccc1 | 16µM* | ? | -22% | -3%[11.4 µM]
CC(C)(C)Cn1nc(-c2ccc(Cl)cc2)c2c(N)ncnc21 | ? | -9% | 16µM* | -1%
O=C(Nc1ccc(N2CCN(C(=O)c3ccco3)CC2)c(Cl)c1)c1cc2ccccc2o1 | ? | -36% | 7.9µM* | -9%
Cc1ccc(S(=O)(=O)N[C@H]2COC(=O)C/C=C\[C@@H](C)COC(=O)C/C=C\[C@@H]2C)cc1 | . | . | 11%[11.5 µM] | .
CC(C)(C)OC(=O)[C@H]([C@@H]1N[C@@H](C(=O)O)C(C)(C)S1)N1C(=O)c2ccccc2C1=O | 3%[7.6 µM] | . | 8%[11.5 µM] | 1%[11.4 µM]
COc1ccccc1CNc1cc(-c2ccccc2OC)ncn1 | ? | -16% | 7.9µM* | 15%[11.4 µM]
CCc1nnc(NC(=O)CSc2nc3c(c(=O)n2C)SC(C)C3)s1 (stereo not drawn) | 3.2µM* | -22% | . | -4%
CCOc1ccc(NC(=O)Nc2ccc3c(c2)N(C)C(=O)CS3)cc1 | -7% | 2% | ? | ?
C[C@H]1[C@H](C)CC[C@@]2(C(=O)O)CC[C@]3(C)C(=CC[C@H]4[C@@]5(C)C[C@@H](O)[C@H](O)[C@@](C)(CO)[C@@H]5CC[C@@]43C)[C@@H]12 | 1% | . | . | -1%[11.4 µM]
CCCCNc1cc(NC2CCCCC2)c2c3c(onc13)-c1ccccc1C2=O | . | -7%[10.9 µM] | . | 4%
Sc1ccc2ccccc2c1CNCc1ccccc1 | -16%[7.6 µM] | 28%[10.9 µM] | -1%[11.5 µM] | 2%[11.4 µM]
CN1C[C@H](C(=O)N[C@]2(C)O[C@@]3(O)[C@H]4CCCN4C(=O)[C@@H](Cc4ccccc4)N3C2=O)C[C@H]2c3cccc4[nH]cc(c34)C[C@@H]21 | ? | . | . | 1%[11.4 µM]
CN(Cc1ccccc1)c1nc2c(c(=O)[nH]c(=O)n2C)n1CCCc1ccccc1 | ? | . | 35% | 5%
SMILES | CRE Fsk mod | Imprint erasure | ERK AVP inh | IkB signaling
CCCCCCCCCC(=O)N[C@@H](CN1CCOCC1)[C@@H](O)c1ccccc1 | -2% | . | 33% | 4%
CCCCC=O | -6% | -6% | -2% | -2%
O=C(Nc1ccc2c(c1)OCO2)c1cccc(S(=O)(=O)N2CCCC2)c1 | -5% | -10% | 16µM* | 3%
Cn1c(=O)c(-c2cc(F)cc(F)c2)nc2cnc(N3CCNCC3)nc21 | ? | -28% | -7% | -2%[11.4 µM]
CC(C)Cc1nc2oc3c(NCc4cccnc4)ncnc3c2c2c1CCC2 | 2µM* | 5% | -14% | -1%
Cn1c(C(=O)N2CCCC(C(=O)NCCCc3ccccc3)C2)cc2sccc21 (stereo not drawn) | -8% | -18% | 20µM* | ?
CSC(N)=NCCC[C@@H](N)C(=O)O | 1% | . | 4% | 1%
NCC[C@H]1CCC[C@H](CCN)N1 | -1% | . | 5% | 6%
Cc1cnc(CNc2nc(-c3ccoc3)nc3ccccc23)cn1 | 10µM* | -18% | ? | -1%[11.4 µM]
C[C@@]12CCC(=O)C=C1CC[C@@H]1[C@@H]2[C@H](O)C[C@]2(C)[C@@H]1CC[C@]2(O)C(=O)COC(=O)CCC(=O)O | 4% | . | -4% | 0.13µM*
COCCn1c(=O)c(CCc2ccccc2)nc2cnc(N3CCN(C)CC3)nc21 | 2% | . | 2% | -3%[11.4 µM]
O=c1c(-c2ccc(Cl)cc2)nc2cnc(N3CCOCC3)nc2n1CCc1ccccc1 | ? | -6% | 6% | -1%[11.4 µM]
COC(=O)C1=CNC=C(C(=O)OC)C1c1ccccc1Cl | 10µM* | -16% | 4% | -2%
COc1cc(NC(=O)C(C)Oc2ccccc2)cc(OC)c1 (stereo not drawn) | 14% | 6% | -4% | -1%
COc1cccc(Nc2ncc3nc(-c4ccccc4)c(=O)n(Cc4cccs4)c3n2)c1 | ? | ? | 10% | -2%[11.4 µM]
CC1=c2c(oc3cc(O)c(Nc4c(C)cc(O)cc4O)c(C)c23)=CC(=O)C1=Nc1c(C)cc(O)cc1O | -4%[7.6 µM] | -10%[10.9 µM] | -9%[11.5 µM] | 1%[11.4 µM]
O=C1c2ccccc2S(=O)(=O)N1Cc1nnc(-c2ccccc2Br)o1 | ? | 0% | -19% | 0%
c1ccc2c(c1)nc(NCC1CCCO1)c1nnnn12 (stereo not drawn) | ? | 0% | -25% | ?
Cc1ccc2c(c1)C(=O)C1(O)CCN(c3ccccc3)C1=N2 (stereo not drawn) | . | -12% | . | .
CCc1cccc(Nc2cc(C)nc3nc(C)nn23)c1 | 10µM* | -15% | -16% | 0%
CCCCOc1ccccc1C1CC(=O)Nc2cc(C)c(C)cc21 (stereo not drawn) | . | -14%[10.9 µM] | . | 0%
CCn1c(=O)c2c(nc3n2CC(C)CN3CCc2ccccc2)n(C)c1=O (stereo not drawn) | 6.3µM* | -21% | -28% | -2%
COc1ccc(-c2nc3cnc(N4CCOCC4)nc3n(Cc3cccs3)c2=O)cc1 | 0.5µM* | 5% | -28% | 1%[11.4 µM]
O=C(COc1ccc(Br)cc1CO)Nc1ccc(F)cc1 | -12% | 8% | 40µM* | ?
COCCn1c(-c2cc(OC)c(OC)c(OC)c2)nc2oc3ccccc3c(=O)c2c1=O | 2µM* | -9% | -9% | -2%
COC(=O)C1=NOC2(C=C(Br)C(OC)=C(Br)C2=O)C1 (stereo not drawn) | . | . | -7%[11.5 µM] | .
COc1ccc(-c2nc3cnc(N4CCNCC4)nc3n(Cc3cccs3)c2=O)cc1 | ? | -50% | 9% | 0%[11.4 µM]
CCNc1ncc2nc(-c3ccc(F)cc3)c(=O)n(CCC#N)c2n1 | 3.2µM* | . | 6% | -3%[11.4 µM]
N.N.N.N.N.N.N.N.N.N.N.N.N.N.O.O.[Cl-].[Cl-].[Cl-].[Cl-].[Cl-].[Cl-].[Ru].[Ru].[Ru] | . | -19% | . | .

Screening results (PubChem BioAssay)
